Here are results for 38 compounds from PubChem BioAssay (NCI).

The panel holds about 83,000 compounds, 20% with a hit somewhere; the sample as a whole holds those more often.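 In brief: 96-well plates, 48 h treatment, single concentration, percent growth endpoint.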 Calls of active or inactive are those of the source. How the source made its calls: active means growth percent below 10; inactive means the rest.

The subject of the assay is K-562 leukemia. Description: NCI-60 one-dose screen, 48 h (100 = growth as untreated, 0 = no growth, -100 = all killed). As to conditions: 10 µM unless noted.
Take `COc1cc2[nH]c(C(=O)c3cc(OC)c(OC)c(OC)c3)c(N)c2cc1C#CC1CC1`: the growth was 30.2% (inactive). With `COc1cc2c(cc1OC)C(=O)/C(=C/c1cc(-c3ccc4c(c3)OCO4)n[nH]1)C2` the figure was -41.5% (active). With `NS(=O)(=O)c1ccc(CCNC(=O)/C=C/c2ccc(Cl)cc2)cc1` the figure was 90.4% (inactive); with `C/C(=N/NC(N)=S)C(=O)O`, 55.3% (inactive); with `Cc1ccc(-c2ccc(Nc3ccccc3)nn2)cc1S(N)(=O)=O`, 21.3% (inactive).

For the compound `CCC(c1ccc(OC)cc1)C(CC)c1ccc(O)c(CN2CCCCC2)c1` (stereo not drawn), the growth was 15.4% (inactive). For `COc1cc(-c2cc(-c3nc4ccc(F)cc4[nH]3)[nH]n2)cc(OC)c1OC` the value was 0.735% (active); for `COc1cccc(NC(=O)c2sc3nc4c(cc3c2N)C(=O)CCC4)c1`, 5.55% (active).

Turning to `NC1(N)C=CC2=C(C=C1)C1(N)C3=C(C=CC(N)(N)C=C3)N2C2(N)C3=C(C=CC(N)(N)C=C3)N1C1=C2C=CC(N)(N)C=C1`, the growth is 81.7% (inactive). Take `COc1ccc(-c2nc3ccccn3c2-c2nc3ccc(Cl)cc3[nH]2)cc1`: the growth was 54.6% (inactive). Turning to `O=c1c(CNc2ccc(S(=O)(=O)Nc3nccs3)cc2)coc2ccccc12`, the growth was 92.2% (inactive).

Regarding `CN1CCN(c2nc(-c3cccc4ccccc34)nc3sc4c(c23)CCCCCC4)CC1`, the growth is 85.3% (inactive). With `COc1ccc2nc(-c3cc(-c4cc(OC)c(OC)c(OC)c4)n[nH]3)[nH]c2c1`, the growth is -10.7% (active). For the compound `COc1cccc(-c2nn(-c3ccccc3)cc2-c2ccnc(NCCNS(=O)(=O)c3ccc(Cl)cc3)c2)c1`, the growth is 11.7% (inactive).

Regarding `O=S(=O)(NCCNc1cc(-c2cn(-c3ccccc3)nc2-c2cccc(O)c2)ccn1)c1ccc(C(F)(F)F)cc1`, the growth was 7.03% (active).

Consider `Cc1cc(C)c(NC(=O)c2sc3nc4c(cc3c2N)CCCC4)c(C)c1`, for which the growth is 12.4% (inactive). With `C/C(=N\Nc1cc(C)c2ccccc2n1)c1ccccn1` the figure was -41.4% (active); with `C=C1C(=O)O[C@H]2[C@H]1CC/C(Cn1cc(-c3ccc(OC)cc3)nn1)=C\CC[C@@]1(C)O[C@@H]21`, -9.11% (active).

As for `COC(=O)[C@]12CC[C@@H](C)[C@H](C)[C@@H]1C1=CC[C@@H]3[C@@]4(C)C[C@@H](OC(C)=O)[C@H](OC(C)=O)[C@@](C)(COC(C)=O)[C@@H]4[C@H](O)C[C@@]3(C)[C@]1(C)CC2`, the growth was 8.42% (active). With `COc1cccc(-c2nn(-c3ccccc3)cc2-c2ccnc(NCCCNS(=O)(=O)c3ccc(Cl)cc3)c2)c1` the figure was 11.6% (inactive). As to `O=c1c(CNc2ccc(S(=O)(=O)Nc3ncccn3)cc2)coc2ccccc12`, the growth is 100% (inactive).

In the case of `COc1ccc(-c2cc(/C=C/C(=O)c3ccc(OC)c(OC)c3)[nH]n2)cc1`, the growth is -29.8% (active).

`C#Cc1cc2c(N)c(C(=O)c3cc(OC)c(OC)c(OC)c3)[nH]c2cc1OC`: the growth was 13.4% (inactive). With `O=S(=O)(NCCNc1cc(-c2cn(-c3ccccc3)nc2-c2cccc(O)c2)ccn1)c1ccc(F)cc1` the figure was 1.3% (active); with `c1ccc2[nH]c(-c3cc(-c4ccc5c(c4)OCO5)n[nH]3)nc2c1`, 36.3% (inactive). Take `COc1cccc(-c2nn(-c3ccccc3)cc2-c2ccnc(NCCCNS(=O)(=O)c3cccc(F)c3)c2)c1`: the growth is 6.28% (active). For `COc1cc(-c2cc(-c3nc4cc(Cl)c(Cl)cc4[nH]3)[nH]n2)cc(OC)c1OC` the value was 17.5% (inactive); for `Oc1cc(/C=C/c2nc(N3CCOCC3)c3cc(Cl)c(Cl)cc3n2)cc(O)c1O`, 81.5% (inactive). Consider `Cc1cc(Nc2ccc(F)cc2)nc(N2CCN(c3ccnc4cc(Cl)ccc34)CC2)n1`, for which the growth was 6.26% (active). With `COc1ccc(/C=C/C(=O)NCC(C)O)cc1` (stereo not drawn) the figure was 122% (inactive); with `COc1ccc(-c2cc(/C=C/C(=O)c3ccc(N)cc3)[nH]n2)cc1`, -2.07% (active). Turning to `CSc1ccc(N(C)c2nc(C)nc3c2CCC3)cc1`, the growth is 5.51% (active). With `OCCNc1nc(Nc2ccc(Cl)c(Cl)c2)nc2ccccc12` the figure was 2.65% (active); with `COc1cc(-c2cc(-c3nc4ccccc4[nH]3)[nH]n2)cc(OC)c1OC`, 4.51% (active); with `O=C1CCN2C(=O)Nc3ccccc3C2C1` (stereo not drawn), 101% (inactive). With `Cc1[c-]onc1C.Cc1[c-]onc1C.[Ag].[Ag].[NH-]S(=O)(=O)c1ccc(N=Nc2cc(N=Nc3ccc(S([NH-])(=O)=O)cc3)c3c(NC(=O)C(Cl)Cl)cccc3c2OC(=O)C(Cl)Cl)cc1` the figure was 59.7% (inactive); with `Clc1ccc(Cn2cc(-c3nc4ccc(Br)nc4n3Cc3ccc(Cl)cc3)c3cccnc32)cc1`, 78.9% (inactive). In the case of `COC(=O)[C@]12CC[C@@H](C)[C@H](C)[C@@H]1C1=CC[C@@H]3[C@@]4(C)C[C@@H](OC(C)=O)[C@H](O)[C@@](C)(COC(C)=O)[C@@H]4[C@H](O)C[C@@]3(C)[C@]1(C)CC2`, the growth was -10.7% (active).
